Screens from PubChem BioAssay.
LASV entry inh: blocks Lassa virus binding to or entry into cells; Lassa virus pseudotype entry inhibition, cell reporter; Potency, µM (titrated, usually from 37.9 µM), for the others: top-dose activity change, negative = inhibition, most hits filed as inhibitors; hit rate 1.2% among 300,000; calls by dose curve; tested in HEK293 cells; also: potency is read from the fitted curve at half-maximal effect; nearly all actives have a fitted effect of over 50% in size
MARV entry inh: blocks Marburg virus binding to or entry into cells. Marburg virus pseudotyped entry inhibition, cell reporter. Potency, µM (titrated, usually from 37.8 µM), for the others: top-dose activity change, negative = inhibition, usual class: inhibitors. hit rate 1.8% among 300,000. AID 540276; calls by dose curve; tested in HEK293 cells; also: potency is read from the fitted curve at half-maximal effect
HCMV antiviral: inhibitors of human cytomegalovirus; HFF cells, HCMV-luciferase reporter, 72 h; hits give low values; activity change, negative = inhibition, % at 57.5 µM; hit rate 4.5% among 410,000; AID 1259415; in the data active = activity change below about -60%; inconclusive = no clear call, values can overlap the other calls; inactive = above about -39%
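Two-dose cell screen: HFF monolayers treated with compounds and infected with luciferase-expressing HCMV at 1 PFU/cell, 72 h at 37C, then lysed for luciferase measurement.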
HCV inh: inhibitors of hepatitis C virus infection; Huh7.5.1 HCVcc-Cre infection, luciferase reporter, 44 h; Potency, µM (series often up to 41.8 µM), for inactives: top-dose activity change, negative = inhibition, actives largely listed as inhibitors; hit rate 3.4% among 340,000; active = well fitted inhibition curve with a large enough effect; inconclusive = small, poorly fitted or top-dose-only effect, or another doubt; inactive = no such curve, though single readings can be large or run the other way; also: potency is read from the fitted curve at half-maximal effect
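Reporter virus HCVcc-Cre (~0.5 moi) infects cells exposed to compound; seeding density 1,000 cells/well with 4 h settling beforehand. Luminescence, 15 sec read, taken 44 h post-infection following a 15 min RT substrate incubation.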
FMDV inh: blocks foot and mouth disease virus | FMDV antiviral cell-based qHTS | Potency, µM (doses to about 57.9 µM), without a hit: at the top dose activity change, negative = inhibition, actives largely listed as inhibitors | hit rate 1.2% among 410,000 | AID 1159524; calls by dose curve; tested in HEK293T cells; also: read-out not given here; potency is read from the fitted curve at half-maximal effect; nearly all actives have a fitted effect of over 45% in size
An asterisk follows results filed as active; ? = inconclusive; / = no result given; ! = not confirmed by another sample; [ ] = dose if it differs, or a comment. In the library only some 7.9% were active in any assay of this set; here they are far more common. % is scaled to controls: 0 for no effect and ±100 for the full control effect.

SMILES | LASV entry inh | MARV entry inh | HCMV antiviral | HCV inh | FMDV inh
COc1ccc(NC(=O)c2cc3ccccc3cc2OC)cc1OC | / | / | -1.0 | 11.2µM* | 11.3%
CCCOc1cccc(C(=O)Nc2cccc(NC(=O)c3ccco3)c2)c1 | -15.7% | 4.7%[46.1 µM] | -7.6 | 25.1µM* | -25.3%
Cc1ccc2[nH]c(-c3cccc(F)c3)cc(=O)c2c1 | -13.5% | ? | -68.9* | ? | 38.2%
COCCNC(=S)NCc1ccc2[nH]c3c(c2c1)CCCC3 | / | / | -72.6* | -26.0% | 10.7%
O=C(c1cccc(S(=O)(=O)N2CCc3ccccc3C2)c1)N1CCN(c2ccc(O)cc2)CC1 | ? | -12.3% | -65.5* | ? | -40.3%
Cc1cccc(CNC(=O)c2cnn(-c3ncc(C)c(-c4ccc(F)cc4)n3)c2C)n1 | / | / | / | / | -10.0%
O=C(Nc1cccc2cccnc12)c1ccc(Cl)cc1 | 19.4%[46.1 µM] | 2.2%[46.1 µM] | 102.7 | -3.9% | 20.7%
c1cc(C2OCCO2)cs1 | / | / | -25.0 | / | -16.0%
COc1ccccc1NC(=O)N1CCC(c2nc3cc(C)c(C)cc3[nH]2)CC1 | ? | ? | -64.0* | ? | 15.0%
COc1cccc(NC(=O)c2ccc(NCCCN3CC(C)CC(C)C3)c([N+](=O)[O-])c2)c1 (configuration not stated) | 5.3% | -26.8%[46.1 µM] | -25.3 | 7.94µM* | -17.5%
COc1ccc(C2=Nc3ccccc3N(C(=O)c3ccc4c(c3)OCO4)C2C(=O)NCc2ccccc2)cc1 (configuration not stated) | / | / | -71.5* | / | 20.8%
COc1ccccc1NC(=O)Cc1csc(NC(=S)Nc2ccc(C)cc2)n1 | ? | 4.5% | -101.5* | ? | ?
COc1ccc(C(=O)/C=C/c2cn(CC(O)CN3CCc4ccccc43)c3ccccc23)cc1 (configuration not stated) | ? | ? | 40.9 | / | 11.1%
COc1ccc2c(c1)sc(=NC(=O)CS(=O)(=O)c1ccc(F)cc1)n2C | -4.9% | ? | -73.4* | ? | -18.3%
CCCCCOC(=O)c1ccc(NC(=O)c2ccco2)cc1 | -17.5% | -13.1% | -17.4 | 1.5% | ?
COc1cc(Cl)ccc1NC(=S)N(CCN1CCOCC1)C1CCN(C(C)=O)CC1 | / | / | -100.9* | 10.9% | -1.3%
Clc1ccccc1CN(Cc1ccco1)Cc1nnnn1C1CCCC1 | -8.2% | -11.0% | 10.2 | 10µM* | -27.1%
COc1cccc([C@H]2Oc3ccc(OC)cc3/C(=N\OCC[C@@H]3C=C[C@H](OC(C)=O)[C@@H](COC(C)=O)O3)[C@@H]2O)c1 | / | -24.0%[14.2 µM] | / | / | /
Cc1nnn(C23CC4CC(CC(C4)C2)C3)n1 | 4.0% | 2.2% | 20.5 | 7.7% | 0.9%
CSc1ccc(/C=N/Nc2cccc(C(=O)O)c2)cc1 | 0.891µM* | ? | / | 31.9% | 2.24µM*
CN(Cc1ccc(Cl)cc1Cl)C(=O)C1CC(=O)N(Cc2ccco2)C1 (configuration not stated) | / | / | 13.3 | / | -27.5%
COC(=O)/C(C#N)=C/c1c(-c2ccccc2)nc2n1CCS2 | -1.3%[46.1 µM] | -4.7%[46.1 µM] | -16.5 | 3.9% | 15.0%
CC(C)C(NC(=O)c1ccoc1)c1nnc2n1CCN(C(=O)/C=C/c1ccc(F)cc1)CC2 (configuration not stated) | / | / | / | / | -6.0%
CCN(CC)C(=O)c1cccc(-c2csc(C(O)c3ccc(F)cc3)n2)c1 (configuration not stated) | / | / | ? | / | -15.1%
Cc1cc(=O)c2ccccc2n1Cc1ccccc1 | -2.3%[46.1 µM] | ? | -69.8* | 12.6µM* | ?
SMILES | LASV entry inh | MARV entry inh | HCMV antiviral | HCV inh | FMDV inh
CCOC(=O)N1CCC(NC(=O)c2ccc3c(c2)ncn3C2CCCC2)CC1 | / | / | -68.1* | -1.1% | 7.8%
CC1Sc2ccc(S(=O)(=O)CCC(=O)N3CCN(c4cccc(Cl)c4)CC3)cc2NC1=O (configuration not stated) | / | / | -63.0* | ? | 25.1µM*
Cc1[nH]n(-c2ccccc2)c(=O)c1C(=O)c1ccc([N+](=O)[O-])cc1 | 10.4% | ? | -8.1 | -11.0% | ?
CCNC(=O)c1ccccc1NC(=O)c1cccc(S(=O)(=O)N2CCC(C)CC2)c1 | -16.4% | ? | ? | 10µM* | ?
COc1ccc(C(=O)n2cc(C(=O)c3cc(C)ccc3O)cn2)cc1 | 26.1% | ? | -66.9* | 8.4% | -11.8%
CCc1nnc2c3cnn(-c4ccccc4)c3ncn12 | ? | 3.5% | 43.3 | 17.0% | 35.4%
COC(=O)CNC(c1ccccc1Cl)c1cc(Br)ccc1NS(=O)(=O)c1ccc(C)cc1 (configuration not stated) | ? | ? | -69.7* | ? | -2.9%
Cn1c(O)c(N=NC(=O)c2cc(-c3cccs3)nc3ccccc23)c2ccccc21 | 11.8% | ? | -9.4 | ? | -3.1%
O=[N+]([O-])c1cccnc1N1CCN(c2ccccc2F)CC1 | -9.5% | 8.0% | -60.7* | 15.1% | 0.2%
COc1ccc(Cn2cc(S(=O)(=O)c3ccc(C)cc3)c(=O)c3cc(F)ccc32)cc1 | 0.9%[46.1 µM] | ? | -8.7 | / | 45.8%
Cc1cccc(CN2C(=O)c3ccccc3Sc3ccc(C(=O)NCc4ccco4)cc32)c1 | ? | / | -73.0* | / | -7.0%
Cc1oc(-c2ccccc2F)nc1CS(=O)(=O)CC(=O)N1CCOCC1 | / | / | -1.1 | 0.6% | -0.9%
O=C(NC(=S)Nc1ccc(CN2CCOCC2)cc1)c1ccc(-c2ccc(Br)cc2)o1 | ? | ? | / | 8.2% | -29.5%
COc1ccccc1OCC(=O)N(Cc1nc(-c2ccc(Cl)cc2)no1)C(C)C | / | / | 14.5 | ? | -15.3%
Cn1c(=O)c2c(-c3ccccc3)n(-c3cccc(C#N)c3)cc2n(C)c1=O | -21.8%[46.1 µM] | -9.8%[46.1 µM] | -1.4 | / | -24.8%
CC#CC[N+](C)(C)CCCCCCCCCC | ? | ? | -65.0* | ? | -3.8%
COc1ccccc1NS(=O)(=O)c1ccc(N/N=C(\C)C(C)C)c([N+](=O)[O-])c1 | ? | ? | -61.1* | ? | -9.9%
Cc1ccc(CN2C3CCCC2CC(NC(=O)c2ccc(F)cc2)C3)cc1 (configuration not stated) | -13.1% | 7.08µM* | 8.5 | -9.4% | -6.5%
COc1ccc(NS(=O)(=O)c2cccc(C(=O)N(C)Cc3ccc(SC)cc3)c2)cc1 | ? | ? | -11.0 | ? | 48.9%
Cc1cc(C)nc(/N=c2/ssnc2Cl)c1 | 5.6% | -20.6% | -29.3 | -7.8% | 28.2µM*
CC(C)NC(=O)Cn1cc(C(=O)C2CC2)c2ccccc21 | / | / | -61.4* | 5.9% | 8.8%
CCN(CC)Cc1cc(Nc2ccnc3cc(Cl)ccc23)ccc1O | / | / | -28.4 | 7.94µM* | -17.3%
Cc1cc(=O)n(CC(=O)NCc2ccc(OC(C)C)cc2)c2c1c(C)nn2-c1cccc(F)c1 | -2.1%[46.1 µM] | / | 5.3 | / | -10.1%
Nc1nnc(CC(=O)Nc2ccccc2)s1 | 2.5% | 21.7%[46.1 µM] | -13.8 | 12.7% | 15.1%
COc1ccc(-c2csc(C3=C(O)CN(Cc4ccc(Cl)cc4)C3=N)n2)cc1OC | -19.0% | -1.1% | -32.6 | 11.2µM* | -6.8%
O=C(Nc1nnc(CSCc2ccc(F)cc2)s1)c1cccc([N+](=O)[O-])c1 | -24.1% | -17.3% | -4.3 | 8.2% | 39.8µM*
